IDE exosite inh – exo-site inhibitors of human insulin-degrading enzyme | 6.3% of 17,000 active | purified IDE, FL-6b probe fluorescence polarization; active compounds read low | z-score at 20 µM | P14735;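 active means z-score of -3 or lower, meaning strong loss of probe binding signal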;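 further: His-tagged human IDE residues 42-1019 made in E. coli with 30 nM FL-6b probe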
* hit, by the source's call. The full list was thinned out, with hits kept by preference.

SMILES | IDE exosite inh
O=C(NC[C@@H]1[C@@H](c2ccccc2)[C@H](CO)N1Cc1ccccn1)C1CC1 | 1.9
Cc1ccc(S(=O)(=O)NCC[C@@H]2CC[C@@H](NC(=O)c3cccnc3)[C@@H](CO)O2)cc1 | 3.3
CS(=O)(=O)N1[C@H](C#N)[C@@H](c2ccc(-c3ccccc3F)cc2)[C@H]1CO | -2.1
C[C@@H]1CN([C@H](C)CO)C(=O)c2ccccc2-c2ccccc2CO[C@@H]1CN(C)C(=O)Nc1ccnc(N2CCOCC2)c1 | -0.57
O=C(c1cccc(F)c1)N1CCCCN2[C@H](CO)[C@@H](c3ccc(/C=C/c4ccccc4)cc3)[C@@H]2C1 | 2.4
O=C(NCc1ccc(F)cc1)[C@H]1[C@H](CO)[C@H]2Cn3c(cccc3=O)[C@H]2N1C(=O)c1cccnc1 | -0.14
C/C=C/c1ccc([C@H]2[C@@H](CO)N(CC3CCCCC3)[C@@H]2CNC(C)C)cc1 | 1.1
O=C(Nc1cccc(F)c1)N1CC(=O)N2[C@H](CO)[C@H](c3ccc(C#Cc4cccnc4)cc3)[C@H]2C1 | 4.2
O=C(c1cnccn1)N1CC(=O)N2[C@H](C1)[C@H](c1ccc(-c3ccc(F)cc3)cc1)[C@@H]2CO | 5.7
O=C(Cc1ccccc1)N1CC(=O)N2[C@H](CO)[C@H](c3ccc(Br)cc3)[C@@H]2C1 | -1.5
COc1ccccc1NC(=O)N1CCCCN2[C@H](CO)[C@@H](c3ccc(-c4cccc(C)c4)cc3)[C@@H]2C1 | -2.8
Cc1cccc(-c2ccc([C@@H]3[C@H]4CN(C(=O)Cc5ccccn5)CC(=O)N4[C@H]3CO)cc2)c1 | -15*
C/C=C/c1ccc([C@H]2[C@H](CO)N3C(=O)CN(C(=O)c4ccc(F)cc4)C[C@@H]23)cc1 | 2.4
CCCC#Cc1ccc([C@@H]2[C@H]3CN(S(=O)(=O)c4ccccc4F)CCCCN3[C@H]2CO)cc1 | 1.1
CCCC#Cc1ccc([C@H]2[C@@H](CO)N3C(=O)CN(C(=O)Nc4ccc(F)cc4)C[C@H]23)cc1 | 4
CC(C)NC(=O)N1CCCCN2[C@H](CO)[C@H](c3ccc(C#C[C@@H](C)O)cc3)[C@@H]2C1 | 0.6
CC(=O)NC[C@@H]1[C@@H](c2ccc(-c3cccc(F)c3)cc2)[C@@H](CO)N1C(C)=O | 2.2
CO[C@H]1CC[C@H]2CCN(C)C(=O)[C@@H](C)CN(C)C(=O)c3cc(C#N)ccc3OC[C@H]1O2 | 0.0054
CCS(=O)(=O)N1CC(=O)N2[C@H](CO)[C@@H](c3ccc(C#Cc4cccc(F)c4)cc3)[C@H]2C1 | -2.4
Cc1cccc(-c2ccc([C@H]3[C@@H](CO)N4CCCCN(C(=O)NC(C)C)C[C@@H]34)cc2)c1 | -6*
OC[C@H]1[C@@H](c2ccc(C#Cc3ccccc3)cc2)[C@H]2CN(Cc3cncnc3)CCCCN21 | -0.52
CS(=O)(=O)N1[C@H](C#N)[C@@H](c2ccc(-c3ccccc3F)cc2)[C@@H]1CO | -3*
C[C@H]1CN([C@@H](C)CO)C(=O)c2c(c3ccccc3n2C)-c2ccccc2CO[C@@H]1CN(C)C(=O)Nc1ccccc1C(F)(F)F | 0.52
C/C=C/c1ccc([C@@H]2[C@@H](CO)N3C(=O)CN(C(=O)NC4CCCC4)C[C@@H]23)cc1 | -3.2*
CN(C)C(=O)c1cccc(-c2ccc([C@@H]3[C@H]4CN(C(=O)C5CCC5)CCCCN4[C@H]3CO)cc2)c1 | 3.6
SMILES | IDE exosite inh
O=C(C[C@@H]1CC[C@H]2[C@@H](COC[C@@H](O)CN2Cc2ccc(C(F)(F)F)cc2)O1)N1CCc2ccccc2C1 | 0.79
COc1ccccc1CNC(=O)C[C@@H]1C[C@@H]2c3cc(NC(=O)C4CCC4)ccc3O[C@@H]2[C@@H](CO)O1 | -0.48
O=C(c1ccc(F)cc1)N1CCCCN2[C@H](C1)[C@H](c1ccc(/C=C/c3ccccc3)cc1)[C@@H]2CO | 5.3
CN(C)C(=O)c1cccc(-c2ccccc2[C@H]2[C@@H](CO)N(C(=O)C3CCCCC3)[C@H]2C#N)c1 | 1.1
CC(=O)N1CCCCN2[C@@H](CO)[C@H](c3ccc(-c4ccc(C)cc4)cc3)[C@@H]2C1 | -0.57
CN1c2ccc(-c3ccccc3)cc2[C@H]2[C@H](CCN2C(=O)NC2CCCCC2)[C@@H]1CO | 0.074
CO[C@H](CN(C)Cc1nccs1)[C@H](C)CN([C@@H](C)CO)S(=O)(=O)c1ccc(F)cc1 | -0.52
Cc1cccc(-c2ccc([C@H]3[C@H]4CN(S(=O)(=O)c5ccccc5C)CCCCN4[C@H]3CO)cc2)c1 | 4.5
O=C(C1CC1)N1CC(=O)N2[C@H](CO)[C@H](c3ccc(Br)cc3)[C@H]2C1 | 2.5
Cn1cnc(S(=O)(=O)N2CCCCN3[C@H](C2)[C@H](c2ccc(-c4ccccc4)cc2)[C@@H]3CO)c1 | 1.7
COc1cccc(S(=O)(=O)N[C@@H]2CC[C@H](CC(=O)NC3Cc4ccccc4C3)O[C@H]2CO)c1 | 0.91
O=C(c1ccc(F)cc1)N1CCCCN2[C@H](CO)[C@H](c3ccc(C#CC4(O)CCCC4)cc3)[C@@H]2C1 | 1.6
COc1cccc(C#Cc2ccc([C@@H]3[C@H]4CN(C(=O)Cc5cccnc5)CC(=O)N4[C@H]3CO)cc2)c1 | -5*
Cc1cccc(-c2ccc([C@@H]3[C@@H](CO)N4CCCCN(S(=O)(=O)c5cccc(C)c5)C[C@@H]34)cc2)c1 | -9.8*
O=C(c1ccccc1)N1CC(=O)N2[C@H](CO)[C@H](c3ccc(C#CC4CC4)cc3)[C@H]2C1 | 4.4
O=C(c1ccncc1)N1CC(=O)N2[C@@H](CO)[C@H](c3ccc(-c4ccccc4F)cc3)[C@@H]2C1 | -4.8*
COc1ccc2c3c(n(C)c2c1)[C@@H](CO)N(Cc1nccs1)CC31CCN(CC2CCCC2)CC1 | 1.4
N#C[C@H]1[C@@H](c2ccc(C#Cc3ccccc3F)cc2)[C@H](CO)N1C(=O)C1CCC1 | 0.22
CCCNC(=O)NC[C@H]1[C@@H](c2ccc(C3=CCCCC3)cc2)[C@H](CO)N1C(C)=O | -0.56
C/C=C/c1ccccc1[C@H]1[C@H](C#N)N(C(=O)c2cccnc2)[C@H]1CO | 0.035
O=C(c1cnccn1)N1CC(=O)N2[C@H](C1)[C@@H](c1ccc(-c3ccccc3)cc1)[C@@H]2CO | -6*
O=C(CN1CCOCC1)N1C[C@@H]2N[C@H](C1)C2c1ccc(/C=C/c2ccccc2)cc1 (stereo partly specified) | -0.79
CN(C)C(=O)c1cccc(-c2ccccc2[C@@H]2[C@@H](C#N)N(C(=O)C3CCC3)[C@@H]2CO)c1 | 3.7
CO[C@@H]1CN(C)C(=O)c2ccc(NC(=O)C3CCC3)cc2OC[C@H](C)N(Cc2ccccn2)C[C@H]1C | 0.19
COc1cccc(C#Cc2ccc([C@@H]3[C@@H](CO)N4C(=O)CN(C(C)=O)C[C@@H]34)cc2)c1 | -7.5*
O=C(Nc1ccccc1F)N1CCCCN2[C@@H](CO)[C@@H](c3ccc(C#Cc4ccccc4)cc3)[C@@H]2C1 | -0.93
COCC(=O)N1CCCCN2[C@@H](CO)[C@H](c3ccc(-c4cccc(C)c4)cc3)[C@@H]2C1 | -3.1*
COCC(=O)N1CCCCN2[C@@H](CO)[C@@H](c3ccc(-c4ccc(C)cc4)cc3)[C@@H]2C1 | 0.039
CO[C@@H]1CN(C)C(=O)c2ccc(NS(=O)(=O)c3cccc(Cl)c3)cc2OC[C@@H](C)N(C(=O)Cc2cccnc2)C[C@H]1C | 0.55
CCC(=O)N1CCCCN2[C@H](CO)[C@H](c3ccc(/C=C/c4ccccc4)cc3)[C@H]2C1 | -3.1*

Compound activity: PubChem, Broad Institute
